Growth data for seven compounds are collected here from PubChem BioAssay (NCI).

Holding throughout (assay): NCI-60 one-dose screen, 48 h (100 = growth as untreated, 0 = no growth, -100 = all killed)
Holding throughout (conditions): 10 µM unless noted

Assay [1] concerns NCI-H23 lung.
In assay [2] the test system is NCI-H226 lung.
Assay [3] relates to NCI-H322M lung.
The test system of assay [4] is HOP-62 NSCLC.
In assay [5] the test system is NCI-H460 lung.
Assay [6] deals with HOP-92 NSCLC.
Assay [7] has as its system NCI-H522 lung.
The test system of assay [8] is A549/ATCC NSCLC.
The subject of assay [9] is 786-0 renal.
The subject of assay [10] is COLO 205 colon.
Assay [11] concerns DU-145 prostate.
For assay [12], the system named is K-562 leukemia.
The test system of assay [13] is MALME-3M melanoma.
For assay [14], the system named is MDA-MB-231 breast.
Assay [15] deals with RXF 393 renal.
Assay [16] concerns SF-268 CNS.
The test system of assay [17] is SF-295 CNS.
Assay [18] deals with SF-539 CNS.
Assay [19] relates to UACC-257 melanoma.
The subject of assay [20] is M14 melanoma.

SMILES strings stand for the structures. Compounds without any hit were thinned out: in the full panel of roughly 83,000, 20% have a hit.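 Growth was measured after 48 h exposure to one concentration of compound in 96-well plates. Values under 10 count as active.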 A number with no mark means an inactive call. Calls of active or inactive are those of the source.

With `c1ccc(-c2ccc3c(c2)C2(CCNCC2)CN3)cc1`, the growth in assay [1] was 86.3%; in assay [2], 95.9%; in [3] it was 102%; in [4], 95.2%; in assay [5], 95.8%; in assay [6] it was 86.1%. Moreover, the growth in [7] is 88.3%; in [8] it was 112%; in [9], 95.1%; in assay [10], 103%; in assay [11] it was 99%; in assay [12], 90%. For the same compound, the growth is 94.1% in assay [13]; 85.1% in [14]; 112% in assay [15]; 87.4% in assay [16]; 98.6% in assay [17]; 97.8% in assay [18]. The growth in assay [19] was 119%; in assay [20], 92.3%.
Consider `Cc1cc(=O)oc2cc(Oc3nc(Br)cn4c(Br)cnc34)ccc12`, for which the growth in [1] was 63.9%; in assay [2], 53.6%; in assay [3] it was 76.8%; in [4] it was 51.7%; in [5], 73.9%; in [6] it was 37.2%. Moreover, the growth in [7] is 54.8%; in assay [8], 77.8%; in [9] it was 29%; in assay [10], 113%; in assay [11], 75%; in assay [12], 93.6%. Further, the growth was 46.9% in assay [13]; 29.6% in [14]; 44.2% in assay [15]; 56.6% in assay [16]; 99.9% in assay [17]; 47.2% in assay [18]. Besides, the growth in assay [19] was 89.1%; in assay [20], 82.8%.
Consider `COc1cc(/C=C/C(=O)c2cccc(-n3cc(-c4ccc(Cl)cc4)[nH]c3=O)c2)ccc1O`, for which the growth in assay [1] is 97.5%; in [2] it was 101%; in [3], 92.6%; in [4], 130%; in [5] it was 93.7%; in assay [6], 56.9%. The growth in [7] is 23.4%; in assay [8], 77.3%; in [9] it was 84.3%; in assay [10], 124%; in assay [11], 78.1%; in assay [12], 17.9%. Also, the growth is 87.8% in [13]; 86% in [14]; 23.7% in assay [15]; 71.7% in assay [16]; 76.7% in assay [17]; 84.2% in [18]. In addition, the results for the growth in assay [19] and in [20] were 68% and 85.8%, respectively.
Regarding `COc1ccccc1S(=O)(=O)Nc1ccc2c3c(cc(CCC(=O)NCCCCNc4cccc5c4C(=O)N(C4CCC(=O)NC4=O)C5=O)cc13)C(=O)N2C` (stereo not given), the growth in assay [1] was 70.3%; in [2] it was -0.85% (active); in assay [3] it was -3.45% (active); in assay [4], 2.74% (active); in [5], 97.8%; in assay [6], -10.7% (active). For the same compound, the growth in [7] was 26.2%; in assay [8], 56.1%; in assay [9], 20.4%; in [10], 2.62% (active); in [11], 75.9%; in assay [12] it was 17.4%. In addition, the growth in [13] was -29% (active); in [14], -33.3% (active); in [15] it was -14.4% (active); in [16] it was 11.9%; in assay [17], 47.6%; in [18] it was 31.3%. The growth was 71.7% in assay [19] and 36% in [20].
Regarding `Clc1ccc(-c2nc(C(Cl)Cl)nc3cc(-c4ccccc4)nn23)cc1`, the growth was -3.66% (active) in assay [1]; 84.6% in [2]; -50.5% (active) in assay [3]; 14.6% in assay [4]; -54.6% (active) in assay [5]; 49.4% in assay [6]. The growth in [7] is 22.6%; in assay [8] it was -12.7% (active); in [9], 79.9%; in [10], -8.35% (active); in assay [11] it was -2.59% (active); in [12], 33.2%. The growth in assay [13] is 46.4%; in assay [14], 36.9%; in [15], -55% (active); in [16] it was 41.7%; in assay [17] it was 14.3%; in assay [18], 44%. For the same compound, the results for the growth in assay [19] and in assay [20] were 52.5% and 24.2%, respectively.
Consider `COc1cc(O)c2c(=O)c3c(CC=C(C)C)cc(OC)c(O)c3oc2c1`, for which the growth was 41.4% in [1]; 78.7% in assay [2]; 38.3% in [3]; 25.4% in assay [4]; 12.5% in assay [5]; 80.8% in assay [6]. The growth in [7] was -12.9% (active); in [8], 35.6%; in assay [9], 36.1%; in assay [10], 112%; in [11], 19.5%; in [12], 12.2%. In addition, the growth in assay [13] is 66.9%; in assay [14] it was 24.3%; in assay [15], 13.7%; in assay [16], 51.9%; in assay [17], 42.2%; in assay [18], 6.54% (active). Further, the growth was 63.1% in assay [19] and 15.6% in assay [20].
`Cc1cc(C)c2c(c1)N(C)c1ncnc(-n3c(C)nc4cc(C)ccc43)c1CC2C` (stereo not given): the growth was 61.7% in assay [1]; 61.6% in assay [2]; 73.4% in [3]; 43.7% in [4]; 22.6% in assay [5]; 11.2% in [6]. Besides, the growth in assay [7] is 19.4%; in assay [8] it was 26.3%; in assay [9], 30.1%; in assay [10], 54.1%; in [11], 55.3%; in assay [12], 12.4%. Besides, the growth was 45.4% in assay [13]; 61.2% in assay [14]; -10.4% (active) in [15]; 45.9% in assay [16]; 9.14% (active) in [17]; 25.2% in assay [18]. In addition, the growth was 25.8% in assay [19] and 25.3% in assay [20].
